Screens deposited in PubChem by National Center for Advancing Translational Sciences (NCATS).
HT1080-NT tox = kills 2HG-producing HT-1080-NT fibrosarcoma cells; HT-1080-NT fibrosarcoma viability, CellTiter-Glo ATP luminescence, 48 h; Potency, µM (highest dose often 46.1 µM), usual class: cytotoxic; 360,000 tested, 1.6% active; AID 686970;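 note: NT is the 2HG producing partner of a matched IDH1 knockdown line; nearly all actives have a fitted effect of over 55% in size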
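750 cells/well, RPMI + 5% FBS; 2 h settle, compound pin-transfer, 48 h at 37 degrees C. CellTiter-Glo 10 min RT, luminescence. Normalized to DMSO and media-only wells.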
DT40 TDP1 no CPT = qHTS for Inhibitors of human tyrosyl-DNA phosphodiesterase 1 (TDP1): qHTS in cells in absence of CPT | Potency, µM (titrated, usually from 46.2 µM), usual class: inhibitors | 420,000 tested, 15% active | DT40 Tdp1-/- hTDP1 cells, no CPT, ATP luminescence, 48 h; note: nearly all actives have a fitted effect of over 55% in size
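Seeded 400 DT40-hTDP1 cells/well (vehicle DMSO, no 20 nM CPT); pinned compounds; ≥48 hr at 37 °C; CellTiter-Glo luminescence as viability measure.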
IL-1B inflam inh = inflammasome signaling inhibition, IL-1 beta readout; 360,000 tested, 4.7% active; activity change, % at 57.5 µM; THP-1 LPS/ATP IL-1B secretion, AlphaLISA, 16 h; active compounds read low; in the data active = activity change below about -50%; inconclusive = mostly about -30% to -49%
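THP-1 cells pretreated 1 hr with compounds (up to 57.5 uM final), then stimulated with LPS (250 ng/mL final) plus ATP (1.25 mM final); secreted IL-1B measured by AlphaLISA after 16 hr, decreased signal indicating inhibition.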
HT1080 IDH1KD tx = toxicity to HT-1080 IDH1 knockdown cells (counter line). HT-1080 IDH1 knockdown viability, ATP luminescence, 48 h. Potency, µM (series often up to 46.1 µM), hits mostly cytotoxic. 360,000 tested, 2% active. AID 686971
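Using the IDH1-knockdown HT-1080 line run in the same batch and compound series as the NT line, viability after 48 h at 37 °C was determined by CellTiter-Glo luminescence and expressed as % activity.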
DT40 TDP1 CPT = DT40-hTDP1 cell growth loss with CPT; chicken DT40 Tdp1-/-;hTDP1 cells + 20 nM CPT, ATP luminescence, 48 h; Potency, µM (top dose mostly 46.2 µM), most hits filed as inhibitors; 420,000 tested, 12% active; note: nearly all actives have a fitted effect of over 55% in size
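Chicken DT40 Tdp1-/- cells stably complemented with human TDP1 were seeded at 400 cells/well in medium containing 20 nM camptothecin, exposed to pin-transferred compounds, and grown at 37 °C for at least 48 hr. Viability was read as ATP luminescence.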
Hits are given with their value; – = inactive; ? = inconclusive; · = no result given; [ ] = remark or other dose. Only some compounds are listed: those with a hit (about 19% of all), similar ones and a draw of the others. Unless noted, calls come from the whole dose curve; as a rule, active = well fitted curve in the direction sought with a large enough effect; inconclusive = small, poorly fitted or top-dose-only effect, or another doubt; inactive = no such curve, though single readings can be large; an effect the other way counts as inactive or inconclusive.

SMILES	HT1080-NT tox	DT40 TDP1 no CPT	IL-1B inflam inh	HT1080 IDH1KD tx	DT40 TDP1 CPT
Nc1[nH]nc2nc3ccccc3cc12	–	–	–	–	–
COc1cc(NC(=O)Cn2nc(C(F)(F)F)c3c2CCCC3)c(OC)cc1Cl	·	16µM	·	·	21µM
COc1ccc(C(=O)Nc2c(Cl)cc(Cl)cc2C(=O)NCCN2CCOCC2)cc1	–	–	–	–	–
O=C1CCCc2nc(N3CCN(C(=O)c4ccco4)CC3)ncc21	–	–	–	–	–
Cc1ccccc1NC(=O)Cc1nc(COC(=O)c2ccc(S(C)(=O)=O)c([N+](=O)[O-])c2)cs1	?	3.7µM	-102	16µM	2.9µM
CC(=O)c1ccc(NC(=O)CCCN2C(=O)COc3ccc(C)cc32)cc1	–	–	–	–	?
Cc1cccc(-n2ncc3c2CCCC3NC(=O)c2cccs2)c1C (configuration not stated)	–	18µM	–	–	?
C=CCSc1nc2ccccc2n1C(=O)/C=C/c1cc(OC)c(OC)c(OC)c1	5.01µM	2.06µM	-104.1	2.24µM	2.31µM
COc1ccc(NC(=O)CN2C(=O)C(C)Oc3ccc(C)cc32)cc1 (configuration not stated)	?	–	–	21µM	–
Cc1ccccc1-c1cc2nc(NCCOc3ccccc3)n(C)c(=O)c2s1	–	?	–	–	?
COc1ccc(NS(=O)(=O)c2cccc(NC(=O)CCS(=O)(=O)c3ccccc3)c2)cc1	–	?	–	–	?
CCOc1ccc(NC(=O)C2CCN(S(=O)(=O)c3c(C)noc3/C=C/c3c(C)cc(C)cc3C)CC2)cc1	·	6.5µM	·	·	9.2µM
CCCC(=O)NNc1c2ccccc2nc2ccccc12	–	?	–	–	–
COc1ccc2cc(C(C)C(=O)NC3CCC(O)CC3)ccc2c1 (configuration not stated)	–	–	–	–	–
CCCCCCN1C[C@@H](n2cc(COC(=O)c3ccccc3)nn2)[C@H](O)C[C@@H]1c1ccc(C)cc1	–	12µM	–	–	18µM
Cc1ccc(N(C(=O)c2csnn2)C(C(=O)NC2CCCCC2)c2cccnc2)c(C)c1 (configuration not stated)	–	–	–	–	–
C=CCNc1nc(NCc2cccc(OC)c2)c2sc(-c3ccccc3)cc2n1	?	4.11µM	-107.7	?	5.8µM
O=C1C=CC(=C(c2ccc(O)cc2)c2ccc(O)cc2)C=C1	9.2µM	2.31µM	-100.0	11.6µM	9.2µM
COc1ccccc1N1CCN(C2CCCCC2NS(=O)(=O)c2ccc(Cl)cc2)CC1 (configuration not stated)	–	23µM	-72	–	23µM
COc1ccccc1OCCCC(=O)Nc1nccs1	–	–	–	–	–
O=C(c1ccccc1[N+](=O)[O-])N(CCc1ccccc1)Cc1ccccc1	–	11.6µM	–	–	16.4µM
CCC(C)C(NC(=O)C(C)NC(=O)CNC(=O)OC(C)(C)C)C(N)=O (configuration not stated)	–	?	–	–	?
CN(C)/C=C1\Cc2ccccc2C1=O	–	–	–	–	33µM
Cn1nc(-c2ccc(OCC(N)=O)cc2)c2ccccc2c1=O	–	–	–	–	–
COc1ccc(C(=O)NCCCCNC(=O)c2ccc(OC)c(OC)c2)cc1OC	–	–	–	–	–
SMILES	HT1080-NT tox	DT40 TDP1 no CPT	IL-1B inflam inh	HT1080 IDH1KD tx	DT40 TDP1 CPT
O=C(NNC(=O)c1ccccc1O)c1ccc(Cl)c(S(=O)(=O)N2CCCCC2)c1	?	?	–	–	?
CCOc1ccc(NC(=O)CN(C)C(=O)c2cc(C)nc3ccccc23)cc1OCC	–	?	–	–	–
COc1cccc(Nc2nc(CN3CCOCC3)nc3sc4c(c23)CCCC4)c1	–	21µM	?	–	16µM
CC(=O)N(C)c1ccc(NC(=S)Nc2ccccc2)cc1	–	–	–	–	–
COc1ccc(-c2sc3ccc(N4CCOCC4)cc3c2C#CC(C)(C)O)cc1	–	9.2µM	–	–	21µM
CN(CCOc1ccccc1)C(=O)c1ccc(OC2CCN(C(=O)C3CC3)CC2)cc1	?	18µM	–	–	?
CSc1ccccc1-c1cnc(NC(C)=O)cn1	?	–	–	–	2.6µM
COc1ccc(-n2c(=O)c(-c3ccccc3)nc3cncnc32)cc1	·	–	·	·	–
Cc1ccc(NC(=S)NNC(=S)NNc2ccccc2)cc1C	–	23µM	–	–	–
CCCS(=O)(=O)NC(=O)C1(C)CCN(C(=O)c2cc(C)on2)C1 (configuration not stated)	–	?	–	?	–
COc1ccccc1N1CCN(C(=O)c2cc3c(=O)n4cccc(C)c4nc3s2)CC1	–	?	–	–	–
CCOC(=O)C(C(=O)OCC)C(c1ccccc1)N1CCN(c2ccccc2)CC1 (configuration not stated)	–	20.6µM	–	–	?
CCCCN(CC)CCCNC(=O)c1c(C)oc2ncnc(N3CCOCC3)c12	·	–	·	·	–
O=C(NCc1cccs1)C1CCCN1C(=O)Nc1ccccc1Cl (configuration not stated)	–	23.1µM	–	–	–
O=[N+]([O-])c1ccc(N/N=C/c2c[nH]c3ccccc23)cc1	–	16µM	-90	?	?
C#CCSc1nncn1C(=O)/C=C/c1ccccc1	?	?	-81	–	13µM
CCc1ccc(NC(=O)c2cc3c(C)nc4ccccc4c3o2)cc1	–	16µM	-139	?	18µM
CC(C)CCNC(=O)C1CCN(Cc2cccc(OCc3ccccc3)c2)CC1	?	?	-57	23µM	–
CCCC(=O)Nc1ccc(-c2csc(N/N=C\c3ccncc3)n2)cc1	?	8.2µM	?	?	10µM
O=[N+]([O-])C1C(c2ccccc2)C12c1ccccc1-c1ccccc12 (configuration not stated)	5.8µM	1µM	-67	6.5µM	1µM
O=C(Nc1ccnn1C1CCN(C(=O)c2cnsn2)CC1)c1cccc(F)c1	–	–	–	–	–
COc1ccc(-n2cc(-c3ccccc3)c3c(N4CC(C)OC(C)C4)ncnc32)cc1 (configuration not stated)	?	12µM	–	23µM	?
Cc1ccccc1Nc1nc(N)nc(CSc2nc3ccccc3s2)n1	–	?	–	–	?
